Among the test systems are SR leukemia; RPMI-8226 leukemia; OVCAR-8 ovarian; OVCAR-5 ovarian; OVCAR-4 ovarian; SK-OV-3 ovarian; IGROV1 ovarian; OVCAR-3 ovarian; HS 578T breast; NCI/ADR-RES ovarian.
Test in all cases: NCI-60 one-dose screen, 48 h (100 = growth as untreated, 0 = no growth, -100 = all killed)
Common to all, as to conditions: 10 µM

Compounds without any hit were thinned out: in the full panel of roughly 83,000, 20% have a hit.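 Negative percent growth values reflect cell death: -40 means 40% of the cells present at the start died, and -100 means all died.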 A number with no mark means an inactive call. The source made the active and inactive calls. How the source made its calls: active means growth percent below 10; inactive means the rest.

`CC(C)C1=C[C@@]23CC[C@@H]4[C@](C)(CCC[C@]4(C)C(=O)NCc4ccccc4)[C@H]2C[C@@H]1[C@H]1C(=O)CCC(=O)[C@H]13`: the growth with SR leukemia was 44.4%; with RPMI-8226 leukemia, 40.4%; in the assay with OVCAR-8 ovarian it was 75.1%; in the assay with OVCAR-5 ovarian, 83.8%; in the assay on OVCAR-4 ovarian it was 47.3%; in the assay on SK-OV-3 ovarian, 105%. Besides, the growth with IGROV1 ovarian is 90.6%; with OVCAR-3 ovarian it was 86.9%; with HS 578T breast, 63.1%; with NCI/ADR-RES ovarian, 74%.
`O=C(CSc1nnc(-c2c[nH]c3ccccc23)n1-c1ccccc1)Nc1ccc(C(=O)/C=C/c2ccc(Cl)cc2)cc1`: the growth in the assay on SR leukemia was 70.8%; in the assay with RPMI-8226 leukemia, 4.94% (active); in the assay with OVCAR-8 ovarian it was 85.5%; with OVCAR-5 ovarian, 98.2%; with OVCAR-4 ovarian, 74.8%; in the assay on SK-OV-3 ovarian it was 80.7%. Also, the growth with IGROV1 ovarian was 74.7%; in the assay with OVCAR-3 ovarian, 69.6%; with HS 578T breast it was 73.2%; in the assay with NCI/ADR-RES ovarian, 92.9%.
Consider `COc1cc2c3c(n(CCCNC(C)C)c(=O)c2cc1OC)-c1nc2c(cc1C3=O)OCO2`, for which the growth was 2.57% (active) in the assay on SR leukemia; -26.2% (active) in the assay with RPMI-8226 leukemia; -58% (active) in the assay with OVCAR-8 ovarian; -93.2% (active) with OVCAR-5 ovarian; 49.8% in the assay on OVCAR-4 ovarian; 26.5% in the assay with SK-OV-3 ovarian. Also, the growth was 40.8% in the assay on IGROV1 ovarian, -97.4% (active) with OVCAR-3 ovarian, 88.8% in the assay on HS 578T breast and -72% (active) with NCI/ADR-RES ovarian.
Consider `Cc1ccc(-c2ccc(SCC(=O)Nc3ccc(S(N)(=O)=O)cc3Br)nn2)cc1`, for which the growth in the assay with SR leukemia was 75.3%; in the assay with RPMI-8226 leukemia, 67.8%; in the assay on OVCAR-8 ovarian, -29.8% (active); with OVCAR-5 ovarian, 42%; in the assay with OVCAR-4 ovarian, 19.5%; in the assay with SK-OV-3 ovarian, 101%. Also, the growth is 45.1% in the assay on IGROV1 ovarian, -63.8% (active) with OVCAR-3 ovarian, 31.9% in the assay with HS 578T breast and 65% in the assay on NCI/ADR-RES ovarian.
Take `CC(=O)Nc1ccc(-c2cn(-c3cccc(C(=O)Nc4ccc(Cl)c(C(F)(F)F)c4)c3)nn2)cn1`: the growth with SR leukemia is 16.1%; with RPMI-8226 leukemia it was 16.2%; in the assay on OVCAR-8 ovarian it was -32.7% (active); in the assay with OVCAR-5 ovarian, -17.8% (active); in the assay with OVCAR-4 ovarian, -74.9% (active); in the assay with SK-OV-3 ovarian, -3.46% (active). The growth was -54% (active) in the assay with IGROV1 ovarian, -75.9% (active) in the assay on OVCAR-3 ovarian, -12% (active) in the assay with HS 578T breast and 41.6% with NCI/ADR-RES ovarian.
As for `COc1cc(OC(F)(F)F)ccc1C(=O)Nc1sc2c(c1C#N)CCC(=O)C2`, the growth with SR leukemia was 15.1%; with RPMI-8226 leukemia it was 51.7%; in the assay with OVCAR-8 ovarian, 93%; in the assay on OVCAR-5 ovarian, 138%; with OVCAR-4 ovarian, 62.1%; with SK-OV-3 ovarian it was 81.2%. In addition, the growth was 112% with IGROV1 ovarian, 112% with OVCAR-3 ovarian, 75.9% with HS 578T breast and 75.1% in the assay with NCI/ADR-RES ovarian.
As to `COC1=C[C@]23CCC(=O)N2CCc2cc4c(cc2[C@@H]3[C@@H]1OC(=O)CCCC(C)C)OCO4`, the growth was 18.2% in the assay with SR leukemia; 22.4% with RPMI-8226 leukemia; 73.9% with OVCAR-8 ovarian; 78.4% with OVCAR-5 ovarian; 54% in the assay on OVCAR-4 ovarian; 53.7% with SK-OV-3 ovarian. The growth in the assay on IGROV1 ovarian was 43.3%; in the assay on OVCAR-3 ovarian it was 45%; in the assay with HS 578T breast it was 71.8%; in the assay with NCI/ADR-RES ovarian, 74.9%.
`COc1ccc(CN2[C@@H](C(=O)NCc3ccc(C(=O)NO)cc3)Cc3c([nH]c4ccccc34)[C@@H]2C2CC2)cc1`: the growth in the assay on SR leukemia is 15.2%; with RPMI-8226 leukemia, 19.3%; in the assay with OVCAR-8 ovarian it was 16.7%; in the assay with OVCAR-5 ovarian it was 11.5%; with OVCAR-4 ovarian, 35.6%; in the assay on SK-OV-3 ovarian, -24.8% (active). Further, the growth with IGROV1 ovarian is 18.1%; with OVCAR-3 ovarian it was 10.5%; in the assay on HS 578T breast, -14.3% (active); in the assay on NCI/ADR-RES ovarian, 69.9%.
Consider `O=C(/C=C/Nc1ccc(F)cc1F)c1ccc2c(c1)Nc1ccccc1S2`, for which the growth in the assay on SR leukemia is 31.7%; in the assay on RPMI-8226 leukemia, 78.2%; with OVCAR-8 ovarian, 64.6%; in the assay with OVCAR-5 ovarian it was 86.8%; in the assay with OVCAR-4 ovarian, 68.2%; with SK-OV-3 ovarian it was 95.2%. The growth in the assay on IGROV1 ovarian was 77.9%; in the assay with OVCAR-3 ovarian, 100%; in the assay on HS 578T breast, 63%; in the assay with NCI/ADR-RES ovarian it was 57.1%.
Turning to `O=C(NO)c1ccc(CNC(=O)[C@H]2Cc3c([nH]c4ccccc34)[C@H](c3ccc(Cl)cc3)N2)cc1`, the growth in the assay with SR leukemia is 17.2%; in the assay on RPMI-8226 leukemia, 16.9%; in the assay with OVCAR-8 ovarian, 16.1%; in the assay on OVCAR-5 ovarian it was -6.43% (active); in the assay on OVCAR-4 ovarian it was 39.7%; with SK-OV-3 ovarian, -12.7% (active). In addition, the growth in the assay on IGROV1 ovarian is -24.6% (active); in the assay on OVCAR-3 ovarian, 7.44% (active); in the assay with HS 578T breast, 6.12% (active); in the assay on NCI/ADR-RES ovarian, 42%.
With `CN1C(=O)N(C)C2SC(N/N=C/c3cccs3)=NC21` (stereo not given), the growth was 13.4% in the assay on SR leukemia; 51.9% with RPMI-8226 leukemia; 34.4% in the assay with OVCAR-8 ovarian; 42.5% in the assay on OVCAR-5 ovarian; 57.9% in the assay on OVCAR-4 ovarian; 40.7% in the assay with SK-OV-3 ovarian. The growth is 36.7% in the assay with IGROV1 ovarian, -54% (active) in the assay with OVCAR-3 ovarian, 25.3% in the assay on HS 578T breast and -15.2% (active) in the assay with NCI/ADR-RES ovarian.
`CN(C(=O)c1ccc(C(C)(C)C)cc1)c1sc2c(c1C#N)CCC(=O)C2`: the growth with SR leukemia is 13.7%; in the assay with RPMI-8226 leukemia, 9.38% (active); in the assay with OVCAR-8 ovarian, 5.3% (active); with OVCAR-5 ovarian, 8.47% (active); in the assay on OVCAR-4 ovarian, 1.97% (active); in the assay on SK-OV-3 ovarian it was 101%. The growth with IGROV1 ovarian was -34.4% (active); in the assay with OVCAR-3 ovarian, -69.7% (active); in the assay with HS 578T breast it was 11.8%; in the assay with NCI/ADR-RES ovarian, -35.1% (active).
Regarding `COc1ccc(CN2[C@H](C(=O)NCCCCCCC(=O)NO)Cc3c([nH]c4ccccc34)[C@H]2C2CC2)cc1`, the growth was 16% with SR leukemia; 15.7% with RPMI-8226 leukemia; 2.69% (active) in the assay with OVCAR-8 ovarian; -21.2% (active) in the assay on OVCAR-5 ovarian; 40.6% with OVCAR-4 ovarian; -33.5% (active) in the assay with SK-OV-3 ovarian. The growth was -42.4% (active) with IGROV1 ovarian, 3.23% (active) in the assay with OVCAR-3 ovarian, -1.3% (active) in the assay on HS 578T breast and 61.9% in the assay on NCI/ADR-RES ovarian.
On to `COc1cc2oc(-c3cccc(C(=O)Nc4ccc(Cl)cc4)c3)cc(=O)c2c(OCCNC(=O)CNC(=O)OC(C)(C)C)c1OC`, for which the growth was 37.5% with SR leukemia; 29.4% with RPMI-8226 leukemia; 48% with OVCAR-8 ovarian; 67.8% in the assay with OVCAR-5 ovarian; 65.8% in the assay on OVCAR-4 ovarian; 92.7% in the assay with SK-OV-3 ovarian. Also, the growth with IGROV1 ovarian was 50.9%; in the assay with OVCAR-3 ovarian it was 98.3%; with HS 578T breast, 62.8%; in the assay with NCI/ADR-RES ovarian, 50.6%.
As to `COc1cc(/C=C/C(=O)c2ccc(F)cc2)ccc1Oc1nc(Nc2ccc(F)cc2)nc(N(C)C)n1`, the growth in the assay on SR leukemia is 4.07% (active); with RPMI-8226 leukemia, 24.2%; in the assay with OVCAR-8 ovarian it was 42.7%; in the assay on OVCAR-5 ovarian, 93.1%; in the assay on OVCAR-4 ovarian, 56.1%; in the assay with SK-OV-3 ovarian it was 103%. For the same compound, the growth with IGROV1 ovarian is 93.8%; with OVCAR-3 ovarian, 64.2%; in the assay with HS 578T breast it was 59.3%; with NCI/ADR-RES ovarian, 50.6%.

The values are drawn from PubChem BioAssay (NCI).
